# Screening results: PubChem BioAssay, several laboratories
# ATG4B inhibitor = ATG4B (human) cysteine protease inhibition; Q9Y4P1; ATG4B cleavage of LC3-PLA2, NBD-HPC fluorescence, 1 h; inhibition, % at 8.33 µM; 340,000 compounds, 0.51% hits; AID 504462; in the data active = inhibition above about 40%
# Mot1-301 SUMO = blocks SUMOylation pathway, rescuing yeast Mot1-301 growth. growth rescue, % at 18.8 µM. S. cerevisiae Mot1-301 growth rescue, ATP luminescence, 38.5C; percent above DMSO median, 100 means doubled. 320,000 compounds, 1% hits;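 active = every valid replicate shows activation above 250% relative to neutral control wells; inactive = the rest, any valid replicate at or below 250%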;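 also: OY570 slx delta 5 strain wells were the positive control but not used for scaling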
# Calb FLC = affects C. albicans growth with fluconazole; C. albicans CaCi-2 (fluconazole-resistant clinical isolate) + fluconazole, Alamar Blue growth, 48 h; growth inhibition, % (test concentration not listed); 300,000 compounds, 0.57% hits;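 active = growth inhibition above about 58% in most replicates, limit read from the data, passing the limit was not always enough; inconclusive = exactly half the replicates above a set limit; inactive = most replicates below a set limit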;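 also: all wells also contain fluconazole at 8 µg/ml as a sub-toxic cotreatment; 0% = median of DMSO wells and 100% = median of geldanamycin control wells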
# FAS-TE inh = inhibitors of human fatty acid synthase thioesterase domain | inhibition, % at 15 µM | recombinant FAS-TE, OMFH fluorogenic substrate, fluorescence endpoint | P49327 | 360,000 compounds, 0.67% hits;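 active = compounds whose normalised, plate-corrected inhibition of enzyme fluorescence in the single-dose primary screen is 50% or more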;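 also: 0% = DMSO with enzyme and 100% = substrate without enzyme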
# NadD inh = inhibitors of Staphylococcus aureus NadD; purified NadD enzyme, colorimetric absorbance read-out; AID 602399; inhibition, % at 20 µM; 360,000 compounds, 0.78% hits; in the data active = inhibition above about 26%
# ATG4B conf = ATG4B (human) inhibition, single-dose confirmed. AID 504757. ATG4B protease fluorescent substrate cleavage assay. inhibition, % at 8.33 µM. 320 compounds, 92% hits. shares compounds with ATG4B inhibitor; in the data active = inhibition above about 39%
# PLA2 counter = inhibits human PLA2, flagging false ATG4B inhibitors | purified PLA2, NBD-C6-HPC fluorescence, 45 min | shares compounds with ATG4B inhibitor | 1,600 compounds, 66% hits | inhibition, % at 8.33 µM | AID 588402; in the data active = inhibition above about 50%
# FAS-TE conf = confirmation of human fatty acid synthase thioesterase inhibitors; 2,300 compounds, 45% hits; AID 624325; shares compounds with FAS-TE inh; recombinant FAS-TE, OMFH fluorogenic substrate, fluorescence; inhibition, % at 15 µM;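 active = compounds inhibiting the enzyme by at least 50% at 15 µM in any one of the replicates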;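 also: 0% = enzyme with DMSO only and 100% = wells lacking enzyme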
# NadD inh conf = confirmation of Staphylococcus aureus NadD inhibitors | shares compounds with NadD inh | purified S. aureus NadD, colorimetric enzyme assay | inhibition, % at 20 µM | 2,000 compounds, 13% hits; in the data active = inhibition mostly above about 42%, no sharp cut-off; inactive = mostly below about 42%
# The depositor's hits bear a star; u = inconclusive; x = no result shown. Only some compounds are listed: those with a hit (about 3.1% of all), similar ones and a draw of the others.
SMILES,ATG4B inhibitor,Mot1-301 SUMO,Calb FLC,FAS-TE inh,NadD inh,FAS-TE conf,others
Cc1c(Cl)c([N+](=O)[O-])nn1CCCC(=O)N(Cc1ccccc1)Cc1ccccc1,52*,-8,1,63*,-9,61*,PLA2 counter=60*
CC(C)OC(=O)/C(C#N)=C/c1ccc(-c2ccc(SC(F)F)cc2)o1,11,0,4,61*,7,9,
Cc1cccc(N=C2NC(=O)/C(=C/C=C/c3ccco3)S2)c1C,83*,20,u,28,72*,x,PLA2 counter=51*
CCC(C)n1c(SCC(=O)NC2CCS(=O)(=O)C2)nc2ccccc2c1=O (stereo not given),1,-4,-15,-7,2,x,
Cc1ccc([N+](=O)[O-])cc1NC(=O)CN(C(=O)c1ccccc1Cl)C1CCCCC1,-8,-21,-2,74*,1,15,
COc1cc(OC)c(N(C)C(=O)c2cc3c(s2)-c2ccccc2S(=O)(=O)C3)cc1Cl,9,-8,-1,54*,6,32,
COc1ccc(C(=O)NCc2ccccc2CN2CCCC2)cc1S(=O)(=O)N1CCOCC1,3,x,x,-4,-2,x,
CC[C@]12c3[nH]c4ccccc4c3CCN1C(=O)C(CC(=O)NCCCN(C)C)C[C@@H]2C(=O)N1CCN(C(=O)C2CC2)CC1 (stereo not given in full),0,-15,x,-5,0,x,
Cc1cccc(NC(=O)COC(=O)c2n[nH]c3ccccc23)c1C,45*,2,x,-14,-1,x,PLA2 counter=52*
CN(C(=O)c1ccccc1Cl)C1CCCCC1,-11,-7,-12,-5,-7,x,
Cc1[nH]n(-c2ccc(Cl)cc2)c(=O)c1C=Nc1ccc(S(=O)(=O)N2CCOCC2)cc1,-11,-26,-3,63*,0,16,
O=C(/C=C/c1ccccc1)c1ccc2c(c1)OCO2,8,-29,1,7,-3,x,
O=C(COC(=O)c1sc2ccccc2c1Cl)NCC1CCCCC1,36,17,-6,3,-1,x,
O=C(CCN1C(=O)/C(=C/c2ccccc2Cl)SC1=S)Nc1ccccn1,3,72,-5,65*,19,59*,
Cc1c(Cl)c([N+](=O)[O-])nn1CCCC(=O)Nc1cc(Oc2ccccc2)cc([N+](=O)[O-])c1,89*,-23,15,53*,-7,10,PLA2 counter=88*
C=CCN1C(c2ccc(Br)cc2)=CS/C1=C(/C#N)c1nnc(N2CCOCC2)n1-c1ccccc1,61*,-24,u,24,17,x,PLA2 counter=70*
CCCn1c(SCC(=O)N(C)CC(=O)Nc2ccc(C)cc2)n[nH]c1=O,3,2,x,-4,6,x,
COc1ccc2c(c1)[C@@H]1[C@H](CO2)[C@H](c2ccccc2)[C@]2(C)C(=O)Nc3ccc(C)cc3C(=O)N12,46*,3,x,83*,7,-3,PLA2 counter=71*
O=C(OCn1nnc2ccccc2c1=O)c1ccc(O)cc1,0,-1,34,2,-8,x,
Cc1cc(-c2ccc(N=Nc3c(S(=O)(=O)O)cc4cc(S(=O)(=O)O)cc(N)c4c3O)c(C)c2)ccc1N=Nc1c(S(=O)(=O)O)cc2cc(S(=O)(=O)O)cc(N)c2c1O,x,376,x,x,x,x,
CCN(CC(=O)Nc1ccccc1OC)C(=O)c1ccc(NS(=O)(=O)c2ccc(C(C)=O)cc2)cc1,7,16,11,-7,-10,x,
COc1ccc2[nH]c3c(c2c1)CCN1C(=O)C(CC(=O)NCc2ccco2)C[C@H](C(=O)N2CCCCC2)[C@@]31C (stereo not given in full),x,x,x,-1,-3,x,
Cc1ccc2cc(COC(=O)c3cccc([N+](=O)[O-])c3)c(=O)[nH]c2c1,-4,-16,7,63*,2,27,
Cn1c(-c2c(N)n(CCCc3ccccc3)c3nc4ccccc4nc23)nc2ccccc21,42*,x,1,17,35*,x,PLA2 counter=52*;NadD inh conf=10
NC(=O)c1cc[n+](Cc2ccc([N+](=O)[O-])cc2)cc1,1,-21,2,-7,1,x,
SMILES,ATG4B inhibitor,Mot1-301 SUMO,Calb FLC,FAS-TE inh,NadD inh,FAS-TE conf,others
CCOc1ccccc1NC(=O)CCS(=O)(=O)c1ccc2c(c1)CCN2C(C)=O,4,8,3,-9,5,x,
O=C(Nc1ccc(OC(F)(F)F)cc1)Nc1cccc([N+](=O)[O-])c1,49*,-10,-14,73*,-13,49*,PLA2 counter=58*
COc1ccc(NC(=O)CC2C(=O)N(C)C(=S)N2Cc2cccs2)cc1 (stereo not given),12,-11,9,51*,-1,58*,
CN(C)CCCNC(=O)/C(=C\C=C\c1ccccc1)NC(=O)c1ccc([N+](=O)[O-])cc1,6,5,-5,86*,-9,89*,
CCCNc1nc(N)nc(-c2cc(Cl)ccc2OC)n1,3,3,-12,-1,-3,x,
CCN(CC)C(=O)C1CCCN(c2ccc([N+](=O)[O-])cc2/C=N/NC(=O)c2cccc([N+](=O)[O-])c2)C1 (stereo not given),4,-15,6,77*,6,26,
COc1cc([N+](=O)[O-])ccc1-c1ccc(/C=N\n2cnnc2)o1,1,-2,-6,-39,1,x,
COC(=O)C[C@@H]1C[C@@H]2c3cc(NC(=O)Cc4ccncc4)ccc3O[C@@H]2[C@@H](CO)O1,x,x,x,-10,2,x,
O=C1C(=Cc2ccccn2)CCc2ccccc21,x,x,x,-4,-6,x,
O=C(CCN1C(=O)/C(=C/c2ccccc2Cl)SC1=S)Nc1cccnc1,6,104,0,62*,11,3,
Cc1ccc(C(C)NC(=O)c2cccs2)cc1 (stereo not given),5,73,-18,2,-3,x,
O=C(O)C1CCCCC1C(=O)NCCc1ccc(F)cc1 (stereo not given),-5,-7,12,-5,0,x,
Cc1ccc(NC(=S)NCc2ccccc2)cc1[N+](=O)[O-],54*,-10,14,64*,-4,38,PLA2 counter=63*
CCN1CCN(C(=O)N(CC(=O)Nc2ccc(C(N)=O)cc2)S(=O)(=O)c2ccc(C)cc2)CC1,-16,x,-6,-4,-4,x,
COc1ccc(-c2c(C#N)sc(C(N)=O)c2-c2ccc(OC)cc2)cc1,82*,76,-1,60*,-6,47,PLA2 counter=85*
